Measured values taken from PubChem BioAssay (NCATS).
Results filed as inconclusive are left out. The source made the active and inactive calls. Calls come from the whole dose curve; as a rule, active = well fitted inhibition curve with a large enough effect; inconclusive = small, poorly fitted or top-dose-only effect; inactive = no such curve, though single readings can be large or run the other way.
Potency is the fitted concentration of half-maximal effect.

These compounds were tested against Retinaldehyde dehydrogenase 3 (Homo sapiens) (UniProt P47895) (assay: qHTS for Inhibitors of the Aldehyde Dehydrogenase Family (ALDH1A3) Primary screen (AID 2061315;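 for activity change, negative = inhibition: plate controls were DMSO vehicle for no effect and reference inhibitor for full effect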)). Conditions: ALDH inhibition qHTS; series mostly up to 56 µM; activity change, negative = inhibition: at the top concentration.
With `Nc1nccn2c(C3CCC(C(=O)O)CC3)nc(-c3cc4cccc(Cl)c4[nH]3)c12` (configuration not stated) the “activity change, negative = inhibition” value was 48.1% (inactive).
For `Cc1ccc(N2CCN(C(=S)Nc3cc(C)ccn3)CC2)cc1`, the “activity change, negative = inhibition” value was 0.568% (inactive).
In the case of `NC(=O)C1CCN(c2nc(-c3ccc(Oc4ccccc4)cc3)cs2)CC1`, the “activity change, negative = inhibition” value is reported as 1.49% (inactive).
`Cc1cc(C)nc(NC(=S)N2CCN(c3cncs3)CC2)c1` was tested, and the “activity change, negative = inhibition” value was -10.2% (inactive).
In the case of `Cc1c(C(=O)O)[nH]c2c1C(=O)CC(c1ccco1)C2` (configuration not stated), the “activity change, negative = inhibition” value is reported as -13.5% (inactive).
With `CN(C)c1cccc(-c2ncnc(N3CCC(C(N)=O)CC3)n2)c1` the “activity change, negative = inhibition” value was -22.6% (inactive).
With `O=C(Cc1nnc(-c2ccncc2)s1)Nc1ccc(F)c(C(F)(F)F)c1` the “activity change, negative = inhibition” value was 3.96% (inactive).
With `CC(=O)N1CCN(c2cccc(Nc3nn4c(=O)c5ccccc5nc4s3)c2)CC1` the “activity change, negative = inhibition” value was -10.3% (inactive).
In the case of `O=C1c2ccccc2NC(c2ccc(-c3cccc(Cl)c3)o2)N1O` (configuration not stated), the “activity change, negative = inhibition” value is reported as 17.8% (inactive).
In the case of `O=c1c2ccccc2nc2sc(NS(=O)(=O)c3ccc4c(c3)CCC4)nn12`, the “activity change, negative = inhibition” value is reported as -5.34% (inactive).
`COc1ccc2ncnc(NCc3cccs3)c2c1-c1ccc2c(c1)OCO2` was tested, and the “activity change, negative = inhibition” value was -9.41% (inactive).
In the case of `O=S1(=O)N=C(Oc2ccc(Br)cc2)c2ccccc21`, the “activity change, negative = inhibition” value is reported as -15.8% (inactive).
With `O=C(CN1C(=O)N/C(=C\c2cccn2-c2cccc(C(=O)O)c2)C1=O)Nc1ccc(Cl)cc1` the “activity change, negative = inhibition” value was 3.18% (inactive).
`COc1cccc(CNc2ccc(S(=O)(=O)Nc3cccs3)cc2)c1O` was tested, and the activity change, negative = inhibition was -2.44% [at 11.2 µM] (inactive).
For `O=S1(=O)N=C(Oc2ccc3ccccc3c2)c2ccccc21`, the “activity change, negative = inhibition” value was -12.4% (inactive).
`Cc1cc(C)nc(NC(=S)N2CCN(c3cc(C(F)(F)F)nc4ccc(C(F)(F)F)cc34)CC2)c1` was tested, and the “activity change, negative = inhibition” value was -18.9% (inactive).
For `Cc1ccnc(NC(=S)N2CCN(c3cccc(C(F)(F)F)c3)CC2)n1`, the “activity change, negative = inhibition” value was 34.1% (inactive).
`O=C1CCc2cc(S(=O)(=O)Nc3ccccn3)ccc2N1` was tested, and the “activity change, negative = inhibition” value was -6.44% (inactive).
For `COc1ccccc1O[C@@H]1O[C@H](CO)[C@H](O)[C@H](O)[C@H]1O`, the “activity change, negative = inhibition” value was -20.2% (inactive).
`CC(=O)c1ccc(N2CCN(S(=O)(=O)c3ccc4[nH]c(=O)[nH]c4c3)CC2)cc1` was tested, and the “activity change, negative = inhibition” value was -18.1% (inactive).
With `CCOC(=O)c1nn(-c2ccc(OC)cc2)c(=O)c2c(N)scc12` the “activity change, negative = inhibition” value was -15.6% (inactive).
`CC(=O)Nc1sc2c(c1-c1cc3ccccc3s1)CCNC2` was tested, and the “activity change, negative = inhibition” value was -10.2% (inactive).
`CCOc1cc2c(cc1OCC)CN(C(=O)c1cc3sccc3n1Cc1ccccc1)CC2` was tested, and the “activity change, negative = inhibition” value was -30.4% (inactive).
In the case of `CCN(Cc1cccs1)c1ncnc2ccc(-c3ccc4c(c3)OCO4)cc12`, the Potency is reported as “inactive”.
In the case of `Cc1ccc(NS(=O)(=O)c2cc3c(cc2-c2ccsc2)NC(=O)CO3)cc1C`, the “activity change, negative = inhibition” value is reported as 1.67% (inactive).
With `CN(CC(=O)Nc1ccc(N2CCOCC2)cc1)Cc1cccc2ccccc12` the “activity change, negative = inhibition” value was -12.5% (inactive).
For `Clc1nc(CN2CCOCC2)nc2sc3c(c12)CCC3`, the “activity change, negative = inhibition” value was -5.31% (inactive).
For `CS(=O)(=O)c1ccc(C(=O)OCC(=O)N2CCN(Cc3ccccc3)CC2)cc1[N+](=O)[O-]`, the “activity change, negative = inhibition” value was -7.01% (inactive).
With `FC(F)(F)c1ccccc1-c1nc(NCc2ccc(-c3ccc4c(c3)OCCO4)cc2)c2ccccc2n1` the “activity change, negative = inhibition” value was -18.9% (inactive).
For `FC(F)(F)c1ccccc1-c1nc(NCc2ccc(-c3ccc(Cl)c(Cl)c3)cc2)c2ccccc2n1`, the “activity change, negative = inhibition” value was -14.5% (inactive).
In the case of `N#Cc1c(-c2cccs2)no[n+]1[O-]`, the “activity change, negative = inhibition” value is reported as -15.1% (inactive).
In the case of `COc1ccnc(CS(=O)c2nc3cc(OC(F)F)ccc3[nH]2)c1OC` (configuration not stated), the Potency is reported as 31.6 µM (active).
`O=c1c2ccc(-c3cn[nH]c3)cc2nc2sc(Nc3ccc4c(c3)CCC4)nn12` was tested, and the “activity change, negative = inhibition” value was 10.5% (inactive).
`S=C(Nc1cc(Cl)ccn1)N1CCN(c2ccc(Cl)cc2Cl)CC1` was tested, and the “activity change, negative = inhibition” value was -13.6% (inactive).
With `O=C(O)c1ccc(S(=O)(=O)N[C@@H](Cc2ccc(O)cc2)C(=O)O)cc1` the “activity change, negative = inhibition” value was 3.56% (inactive).
With `O=c1c(Nc2ccc(Br)c(Br)c2)c(Nc2nnc(-c3ccncc3)s2)c1=O` the “activity change, negative = inhibition” value was 8.23% (inactive).
With `Cc1ccc([S+](=O)([O-])Nc2nn3c(=O)c4ccccc4nc3s2)cc1C` the “activity change, negative = inhibition” value was 4.35% (inactive).
With `CCn1cnc2c(Nc3ccc(Cc4cccnc4)cc3)nc(C#N)nc21` the “activity change, negative = inhibition” value was 12.4% (inactive).
For `CC1=C(C(=O)Nc2ccon2)C(c2nn(C)cc2Cl)N=C(Nc2nc3ccccc3o2)N1` (configuration not stated), the “activity change, negative = inhibition” value was 16% (inactive).
`CN(C)c1ccc(-c2nc3ncc(Cl)c(N4CCN(CC(=O)Nc5nccs5)CC4)c3[nH]2)cc1` was tested, and the “activity change, negative = inhibition” value was 4% [at 28 µM] (inactive).

Each compound was assayed against Aldehyde dehydrogenase 1A1 (Homo sapiens) (UniProt P00352) (assay: qHTS for Inhibitors of the Aldehyde Dehydrogenase Family (ALDH1A1) Confirmatory screens (AID 2061316; note: nearly all actives have a fitted effect of over 65% in size)). Conditions: ALDH inhibition qHTS; series mostly up to 47.3 µM; activity change, negative = inhibition: at the top concentration.
`O=C1c2ccccc2NC(c2ccc(-c3cccc(Cl)c3)o2)N1O` (configuration not stated) was tested, and the Potency was 22.5 µM (active).
For `O=c1c2ccccc2nc2sc(NS(=O)(=O)c3ccc4c(c3)CCC4)nn12`, the Potency was 8.96 µM (active).
`O=S1(=O)N=C(Oc2ccc(Br)cc2)c2ccccc21` was tested, and the Potency was 12.7 µM (active).
In the case of `COc1cccc(CNc2ccc(S(=O)(=O)Nc3cccs3)cc2)c1O`, the Potency is reported as 0.634 µM (active).
With `CN(CC(=O)Nc1ccc(N2CCOCC2)cc1)Cc1cccc2ccccc12` the Potency was 11.3 µM (active).
With `FC(F)(F)c1ccccc1-c1nc(NCc2ccc(-c3ccc(Cl)c(Cl)c3)cc2)c2ccccc2n1` the Potency was 20.1 µM (active).
`Cc1ccc([S+](=O)([O-])Nc2nn3c(=O)c4ccccc4nc3s2)cc1C` was tested, and the Potency was 12.7 µM (active).
